# The supplement of paper PMC10646978
# ± gives the standard deviation.
# Tests used:
# Conditions in all cases: modulator concentration 10 µM
# [1] = tested on: RAW-Dual (murine macrophage reporter line); assay: NF-kB reporter (SEAP) activity fold change vs agonist alone; higher = enhanced NF-kB activity
# Method in brief: (§1)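 Compound reached 10 μM final in each well by pin transfer, onto RAW-Dual murine macrophage reporter cells seeded at 50 000 per well in 384-well plates. After 1 hour at 37 °C, the cells were stimulated overnight with a PRR agonist. SEAP in the supernatant was read with QUANTI-Blue at 620 nm absorbance for NF-κB, and Lucia luciferase was read with QUANTI-Luc luminescence for IRF. Each signal was turned into fold change against the mean agonist-only control on the same plate, and two replicate plates were averaged with propagated errors.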
# [2] = tested on: RAW-Dual (murine macrophage reporter line); assay: IRF reporter (Lucia luciferase) activity fold change vs agonist alone; higher = enhanced IRF activity
# Method in brief: as §1
# [3] = tested on: RAW-Dual (murine macrophage reporter line); assay: viability score (confluency relative to resting cells, overnight) (fraction); higher = more viable, active = viable (0.7 or more)
# Method in brief: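 A compound met the cutoff when both of two confluency masks exceeded 70% of resting cells. Those masks were made with IncuCyte software from IncuCyte images of RAW-Dual macrophages treated overnight at 10 μM final. This is the basis of the viability score, which is confluency relative to resting cells.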
# [4] = agonist: CpG ODN 1826 0.5 ug/mL
Structure (SMILES),"NF-kB reporter [1, 4]",NF-kB reporter ([1]; agonist: LPS 0.1 ug/mL),NF-kB reporter ([1]; agonist: MPLA […]),IRF reporter ([2]; agonist: 3'3'-cGAMP 10 ug/mL),IRF reporter ([2]; agonist: LPS 0.1 ug/mL),IRF reporter ([2]; agonist: MPLA […]),viability score [3]
CCOC(=O)CC(C)(O)P(=O)(OCC)OCC (centres undefined),1.01 ± 0.066,1.08 ± 0.068,0.955 ± 0.069,1.04 ± 0.035,1.44 ± 0.2,1.18 ± 0.12,1 (active)
Cl.N=C1CCCN1Cc1[nH]c(=O)[nH]c(=O)c1Cl,1.46 ± 0.062,0.379 ± 0.037,0.688 ± 0.06,0.423 ± 0.028,0.796 ± 0.23,0.995 ± 0.31,0.961 (active)
CN(C)CCCN1c2ccccc2CCc2ccc(Cl)cc21.Cl,0.559 ± 0.098,1.15 ± 0.43,1.64 ± 0.2,0.503 ± 0.02,1.18 ± 0.53,1.78 ± 0.18,0.239 (inactive)
O=C(O)c1coc(CNC(=O)c2cocc2C(=O)O)c1,1.04 ± 0.1,1.08 ± 0.08,0.902 ± 0.054,0.996 ± 0.027,1.51 ± 0.21,1.14 ± 0.072,1.01 (active)
COC(=O)c1cc(NC(=O)C2CCCC2)cc(C(=O)OC)c1,0.969 ± 0.18,1 ± 0.13,1.15 ± 0.13,0.871 ± 0.09,1.13 ± 0.28,0.97 ± 0.14,0.633 (inactive)
Oc1ccc2ccccc2c1SSc1c(O)ccc2ccccc12,0.639 ± 0.15,0.993 ± 0.14,1.18 ± 0.15,0.09 ± 0.0053,0.919 ± 0.1,0.908 ± 0.096,0.963 (active)
O=C(NC1CCN(CCCCC2(C(=O)NCC(F)(F)F)c3ccccc3-c3ccccc32)CC1)c1ccccc1-c1ccc(C(F)(F)F)cc1,0.881 ± 0.043,0.952 ± 0.12,1.08 ± 0.062,0.983 ± 0.045,1.46 ± 0.33,1.44 ± 0.53,0.968 (active)
CC(=NOCCCl)C(C)=NOCCCl,0.946 ± 0.078,1.05 ± 0.13,1.21 ± 0.042,0.909 ± 0.15,1.07 ± 0.045,1.59 ± 0.2,0.585 (inactive)
O=C(O)c1cc2ccccc2[nH]1,1.02 ± 0.087,0.963 ± 0.08,1.02 ± 0.024,1.02 ± 0.071,0.975 ± 0.14,0.889 ± 0.23,1 (active)
CC(C)(O)CNC(=O)c1cccc([N+](=O)[O-])c1,0.928 ± 0.074,0.96 ± 0.11,0.954 ± 0.058,0.811 ± 0.12,0.971 ± 0.15,0.979 ± 0.23,0.995 (active)
C#CCC(Cc1cnc2nc(N)nc(N)c2n1)c1ccc(C(=O)N[C@@H](CCC(=O)O)C(=O)O)cc1 (some centres undefined),0.605 ± 0.045,0.856 ± 0.14,0.778 ± 0.038,0.774 ± 0.18,0.955 ± 0.032,0.911 ± 0.083,0.667 (inactive)
NC(=NOC(=O)c1ccc2nsnc2c1)c1ncon1,1.04 ± 0.17,0.965 ± 0.084,0.905 ± 0.088,0.922 ± 0.035,1.05 ± 0.11,1.18 ± 0.12,0.996 (active)
O=C1C=C(c2c(O)ccc3ccccc23)c2ccccc2C1=O,1.19 ± 0.21,0.399 ± 0.055,1.66 ± 0.19,0.0196 ± 0.0013,1.44 ± 0.18,0.656 ± 0.074,0.556 (inactive)
N#CC(=Cc1c(F)cccc1Cl)C(=O)Nc1ccc(Cl)cc1,1.08 ± 0.22,0.977 ± 0.077,0.952 ± 0.079,0.746 ± 0.17,1.3 ± 0.22,1.25 ± 0.13,1.01 (active)
Cc1cc(C)nc(NS(=O)(=O)c2ccc(NC(=O)C=Cc3cccc4ccccc34)cc2)n1,1.14 ± 0.091,1.14 ± 0.083,1.17 ± 0.091,0.248 ± 0.026,1.21 ± 0.12,1.04 ± 0.17,0.956 (active)
CCC(C)C(=O)OC1CCC=C2C=CC(C)C(CCC3CC(O)CC(=O)O3)C21 (centres undefined),0.946 ± 0.11,0.83 ± 0.061,1 ± 0.094,0.941 ± 0.046,1.24 ± 0.23,1.33 ± 0.32,1.05 (active)
Cc1ccc(-c2ccc3nnc(CCC(=O)NCc4ccc(C(F)(F)F)cc4)n3n2)cc1C,0.671 ± 0.041,1.04 ± 0.086,1.04 ± 0.07,0.747 ± 0.047,1.15 ± 0.23,1.16 ± 0.41,0.94 (active)
COc1ccc(Cl)cc1C(=O)Nc1ccc(NC(=O)c2ccccc2)cc1,0.907 ± 0.079,1.12 ± 0.11,0.949 ± 0.057,0.937 ± 0.023,1.34 ± 0.2,1.09 ± 0.25,1.02 (active)
COc1ccc(OC)c(C=NNC(=O)c2cc(C)oc2C)c1,0.912 ± 0.16,0.925 ± 0.098,0.877 ± 0.067,0.936 ± 0.044,1.26 ± 0.22,1.25 ± 0.2,0.566 (inactive)
Cc1cc(O)c(C(C)C)cc1NC(=O)c1cc(C(C)(C)C)oc1C,1.22 ± 0.12,0.884 ± 0.083,1.76 ± 0.13,0.562 ± 0.025,0.998 ± 0.048,2.71 ± 0.29,0.797 (active)
COc1ccc(CCN(C)CCCC(C#N)(c2ccc(OC)c(OC)c2)C(C)C)cc1OC.Cl (centres undefined),0.742 ± 0.21,1.02 ± 0.25,1.12 ± 0.082,0.572 ± 0.018,1.32 ± 0.26,1.27 ± 0.12,0.977 (active)
CC(C)(C)C1CCc2c(sc(NC(=O)c3ccc(Cl)cc3)c2C(N)=O)C1 (centres undefined),1.02 ± 0.086,1.05 ± 0.093,0.91 ± 0.081,0.961 ± 0.043,1.55 ± 0.23,1.16 ± 0.089,1.01 (active)
Nc1ccccc1NC(=O)c1ccc(CNc2nccc(-c3cccnc3)n2)cc1,2.46 ± 0.12,1.73 ± 0.15,2.58 ± 0.15,0.0523 ± 0.0046,0.16 ± 0.016,0.186 ± 0.051,0.56 (inactive)
COc1ccc(C2NN(Cc3ccccc3)C3C(=O)N(C)C(=O)C23)cc1 (centres undefined),0.902 ± 0.058,0.945 ± 0.088,1.13 ± 0.086,1.26 ± 0.068,1.33 ± 0.29,1.46 ± 0.5,0.955 (active)
O=C1CCCN1c1ccc(Cn2cc(-c3nc(-c4ccc(F)cc4)no3)ccc2=O)cc1,0.981 ± 0.15,1.06 ± 0.086,1.01 ± 0.086,1.02 ± 0.053,1.04 ± 0.066,1.16 ± 0.15,1.01 (active)
O=c1ncnc2[nH][nH]cc1-2,0.832 ± 0.071,0.865 ± 0.043,1.13 ± 0.13,0.979 ± 0.059,1.17 ± 0.07,1.31 ± 0.15,1.02 (active)
O=C(Nc1nc2cccc(-c3ccc(CN4CCS(=O)(=O)CC4)cc3)n2n1)C1CC1,0.0988 ± 0.0077,0.639 ± 0.07,0.873 ± 0.05,0.79 ± 0.047,0.851 ± 0.2,0.845 ± 0.25,0.834 (active)
